# Bioassay records as filed in PubChem.
# Most compounds without a hit are left out; they make up all but 2.8% or so of the library.
# BRCA1 expr act: qHTS Assay to Identify Small Molecule Activators of BRCA1 Expression; 1.1% of 380,000 active; Potency, µM (series often up to 46.1 µM), inactives show at the top dose activation, most hits filed as activators; AID 624202, 2012; MCF7-BRCA1-FFLuc reporter, luminescence, 48 h; response scale: scaled: vehicle 0%, 10 µM genistein 100%; note: nearly all actives have a fitted effect of over 80% in size
#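 Luminescence from a BRCA1-driven firefly luciferase in MCF7 cells was the read-out, taken 15 min after substrate addition following 48 h compound exposure at 37 °C. Data were normalized to a 10 microM genistein control and DMSO vehicle.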
# GLP1R cytotox: qHTS of GLP-1 Receptor Inverse Agonists: Cytotox Screen | HEK293 cAMP-luciferase reporter cells, luminescence, 24 h | 0.13% of 410,000 active | Potency, µM (top dose mostly 38.3 µM), inactives show top-dose activity change, negative = inhibition, most hits filed as inhibitors;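 note: loss of luciferase light is scored as toxicity; % is set by controls: 0 for no effect and ±100 for the full control effect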
#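 To flag toxic compounds, the library was rerun on cells for 24 hr at 37 deg C and 5% CO2. Viability-linked luminescence was captured 12 min after adding luciferase detection reagent.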
# GLP1R ag: qHTS of GLP-1 Receptor Agonists | Glucagon-like peptide 1 receptor (Homo sapiens), P43220 | HEK293 GLP-1R CRE-luciferase, luminescence, 4-6 h; cells express a hypersensitive GLP-1R form | Potency, µM (series often up to 45.6 µM), for the others: at the top dose activation, most hits filed as activators | 0.007% of 380,000 active | AID 624172, 2012; note: % of control where 0% means no effect
# Target sequence (P43220 whole entry, looked up): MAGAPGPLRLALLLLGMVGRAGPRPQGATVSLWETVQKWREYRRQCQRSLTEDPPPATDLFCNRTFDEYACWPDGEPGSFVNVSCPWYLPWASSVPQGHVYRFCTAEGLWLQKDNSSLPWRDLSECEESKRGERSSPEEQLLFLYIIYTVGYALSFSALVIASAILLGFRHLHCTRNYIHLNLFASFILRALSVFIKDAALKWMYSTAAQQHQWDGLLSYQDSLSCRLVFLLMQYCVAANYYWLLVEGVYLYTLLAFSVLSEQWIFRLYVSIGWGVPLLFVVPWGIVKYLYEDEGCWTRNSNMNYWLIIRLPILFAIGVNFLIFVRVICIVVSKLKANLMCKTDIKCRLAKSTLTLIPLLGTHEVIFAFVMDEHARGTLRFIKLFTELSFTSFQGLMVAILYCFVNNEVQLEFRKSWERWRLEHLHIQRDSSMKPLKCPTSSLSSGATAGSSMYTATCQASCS
# GLP1R inv ag: qHTS of GLP-1 Receptor Inverse Agonists (Inhibition Mode). Glucagon-like peptide 1 receptor (Homo sapiens), P43220. HEK293 GLP-1R CRE-luciferase, luminescence, 24 h; GLP-1R form is constitutively active. Potency, µM (titrated, usually from 38.3 µM), without a hit: at the top dose activity change, negative = inhibition, hits mostly inhibitors. 1.6% of 410,000 active. AID 624417, 2012; note: % is set by controls: 0 for no effect and ±100 for the full control effect; nearly all actives have a fitted effect of over 55% in size
#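 Cells are plated, allowed 12 hours at 37 deg C, then treated with compounds for 24 hr before luciferase detection reagent is added and luminescence is read after 12 min at room temperature. The HEK293 line carries constitutively active GLP-1R with a cAMP-responsive reporter.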
# Mito fusion act: qHTS Assay for Small Molecule Inhibitors of Mitochondrial Division or Activators of Mitochondrial Fusion | S. cerevisiae fusion-defective mutant growth rescue, CellTiterGlo 48 h | Potency, µM (highest dose often 46.1 µM), without a hit: at the top dose growth rescue (activation), most hits filed as activators | 0.23% of 320,000 active | AID 485298, 2010; note: % of control where 0% means no effect; nearly all actives have a fitted effect of over 45% in size
#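 Yeast fusion mutant, YPEG (non-fermentable carbon), compound, 48 h at 37C non-permissive; CellTiterGlo added, 10 min RT, luminescence read. Rescued growth = division inhibition.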
# * marks the source's active call; other numbers are inactive results; ? = inconclusive; · = no result given. Calls come from the whole dose curve; as a rule, active = well fitted curve in the direction sought with a large enough effect; inconclusive = small, poorly fitted or top-dose-only effect, or another doubt; inactive = no such curve, though single readings can be large; an effect the other way counts as inactive or inconclusive. Potency is the fitted concentration of half-maximal effect.
SMILES,BRCA1 expr act,GLP1R cytotox,GLP1R ag,GLP1R inv ag,Mito fusion act
COC(=O)c1ccc(N=C2SCC(=O)N2C)cc1,5%,-4%,11%,33%,6%
CCCCn1cnc2c(c(-c3ccccc3)c(-c3ccccc3)n2Cc2ccco2)c1=N,-16%,?,0%,?,12%
FC(F)Oc1ccc(NC(=S)NC2CCCCCCC2)cc1,0%,-16%,1%,4.5µM*,-48%
COc1cc(C)ccc1OCc1cc(C(=O)N(Cc2c(C)nn(C)c2C)C2CC2)no1,13µM*,-13%,-5%,-11%,-3%
Cn1c(CNc2ccc(Cl)cc2)nnc1SCC#N,-29%,5%,-6%,0%,-3%
Cc1ccc(-n2c(Cl)c(Cl)nc(Cl)c2=O)cc1,-105%,2.8µM*,-6%,?,-17%
Cc1ccc(CNC(=S)NC2CCC(C(C)(C)C)CC2)cc1 (centres undefined),-5%,-13%,9%,?,-14%
COc1cccc(NC(=O)c2ccc3nc(Cc4ccccc4)oc3c2)c1,·,?,·,10µM*,·
CC(C)SC1=NC(C)(C)C=C(/C=C/c2ccc(Cl)cc2Cl)N1,-81%,16%,-15%,?,3%
O=C(NCc1cccc(Cl)c1)c1cc(COc2ccc3ncccc3c2)on1,-55%,-5%,12%,10µM*,8%
Cc1ccc(C)c(OCc2cc(C(=O)NC3CCN(Cc4ccccc4)CC3)no2)c1,-24%,0%,-1%,2.2µM*,16%
Cc1cc(C)c(NC(=O)c2ccc(CNS(=O)(=O)c3cc(C(F)(F)F)ccc3Cl)cc2)c(C)c1,-55%,?,-34%,6.3µM*,17%
Cc1ccc(C)c(NS(=O)(=O)c2ccc(NC(=O)CSc3ccc(Cl)cc3)cc2)c1,0%,-10%,8%,?,-7%
Cc1ccccc1OCCCCn1cnc2ccccc21,-36%,1%,?,-19%,-4%
Cc1sc(NC(=O)C2CCCCC2)c(C#N)c1-c1ccccc1,7.1µM*,0%,21%,?,4%
c1ccc(SCc2nc(-c3ccccn3)no2)cc1,7.1µM*,-15%,13%,7%,1%
CCCCNC(=O)CNC(=S)N(Cc1ccccc1)Cc1cccs1,-36%,2%,11%,5µM*,18%
O=C(COC(=O)c1cc(Cl)ccc1O)NNC(=O)c1ccc([N+](=O)[O-])cc1,-21%,10%,2%,-3%,-6%
O=S(=O)(NCCSc1nnc(-c2ccco2)n1-c1ccccc1)c1ccccc1,-40%,-20%,0%,-26%,0%
O=C1COc2ccc(C(=O)COc3ccc([N+](=O)[O-])cc3)cc2N1,-3%,-7%,-4%,32%,-1%
O=C(NOCc1ccccc1)OCc1ccccc1,11µM*,-4%,7%,-17%,·
CC1CC(C)(C)NC(=S)N1CCCC(=O)Nc1ccc(Br)cc1 (centres undefined),-28%,11µM*,5%,10µM*,1%
CC(=O)Nc1ccc(S(=O)(=O)N2CC3(C)CC2CC(C)(C)C3)cc1 (centres undefined),-26%,-6%,9%,?,1%
Cc1ccc(-c2cc(-c3ccc(C)cc3O)[nH]n2)cc1,74%,-9%,-2%,?,23%
O=C(NC(=S)N1CCN(c2ccc(Cl)cc2[N+](=O)[O-])CC1)c1ccco1,-9%,?,0%,-17%,24%
COc1cc2nc(Nc3ccc(C)c(C)c3)nc(N)c2cc1OC,-2%,?,14%,10µM*,-2%
